{
  "source": "the supplement of paper PMC12340641",
  "note": "The full ranking holds about 1,000 compounds; the median of “relative growth recovery (pomalidomide 10 uM = 100%, DMSO = 0%)” is about -1.6, and the highest 2% start at about 21. For the sample, the highest values were picked, then their nearest neighbours and some compounds at random.",
  "data": [
    {"system": "HEK293FT dCK*-IKZF1", "assay": "relative growth recovery (pomalidomide 10 uM = 100%, DMSO = 0%); higher = more growth rescue (IKZF1 fusion degradation)", "settings": "compound concentration: 5 uM; AraC concentration: 0.3 uM; overnight pretreatment + 4 days AraC", "method": "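Growth recovery screen of the molecular-glue-like (Specs) library. HEK293FT cells expressing a dCK*-IKZF1 fusion (primary) or dCK* alone (counter) were pretreated overnight with compound at 5 uM, then given 0.3 uM AraC for 4 days. Hoechst nuclei were counted by imaging. Primary: normalised to pomalidomide (100%) and DMSO (0%), mean of 2 replicates. Counter: normalised to no-AraC (100%) and AraC+DMSO (0%), single replicate.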", "units": {"relative growth recovery": "%"}, "values": [
      {"smiles": "Cc1cnc(Nc2cccc(C3CCN(C(=O)CC4CCCCC4)CC3)n2)s1", "relative growth recovery": -13.5},
      {"smiles": "COc1cc(NS(=O)(=O)c2ccc(NC(=O)COc3cccc(C)c3)cc2)nc(OC)n1", "relative growth recovery": -18.6},
      {"smiles": "CC(C)(C)C(=O)NC1(C(=O)N2CCC(c3cccc(Nc4ncc(Cl)s4)n3)CC2)CCCCC1", "relative growth recovery": -18.6},
      {"smiles": "Cc1cccc(C)c1OCC(=O)Nc1ccc(S(=O)(=O)Nc2ncccn2)cc1", "relative growth recovery": 1.77},
      {"smiles": "Cc1cnc(Nc2cccc(C3CCN(C(=O)C4(NC(=O)CC(C)(C)C)CCCCC4)CC3)n2)s1", "relative growth recovery": -16.1},
      {"smiles": "COCC(=O)N1CCCC1c1cccc(Nc2nc(C)cs2)n1", "note": "(centres undefined)", "relative growth recovery": -7.27},
      {"smiles": "CCCCc1cnc(Nc2cccc(C3CCN(C(=O)C(C)(C)NC(=O)OC(C)(C)C)CC3)n2)s1", "relative growth recovery": -15.7},
      {"smiles": "CC(=O)Nc1ccc(-c2csc(Nc3ccc(Cl)cn3)n2)cc1", "relative growth recovery": -2.84},
      {"smiles": "O=[N+]([O-])c1ccc(S(=O)(=O)Nc2nc3ccccc3nc2Nc2ccccc2)cc1", "relative growth recovery": 8.16},
      {"smiles": "Cc1csc(Nc2cccc(C3CN(C(=O)CCC4CCCC4)CCO3)n2)n1", "note": "(centres undefined)", "relative growth recovery": 21},
      {"smiles": "Cc1cnc(Nc2cccc(C3CN(C(=O)CN(C(=O)CC(C)C)c4ccccc4)CCO3)n2)s1", "note": "(centres undefined)", "relative growth recovery": 1.34},
      {"smiles": "Cc1csc(Nc2cccc(C3CN(C(=O)Cn4nc(C)ccc4=O)CCO3)n2)n1", "note": "(centres undefined)", "relative growth recovery": 1.32},
      {"smiles": "Cc1csc(Nc2cccc(C3CCN(C(=O)c4cccnc4)CC3)n2)n1", "relative growth recovery": 8.94},
      {"smiles": "COCC(=O)N1CCC(c2cccc(Nc3ncc(C)s3)n2)CC1", "relative growth recovery": -19.4},
      {"smiles": "Cc1ccc(Nc2nc(C3CCCN(C(=O)/C=C/c4csc(C)n4)C3)cs2)nc1", "note": "(centres undefined)", "relative growth recovery": 31.5},
      {"smiles": "C[C@@H](N)C(=O)N1CCC(CO)(c2cccc(Nc3ncc(-c4ccccc4)s3)n2)CC1", "relative growth recovery": -18.2},
      {"smiles": "CCCOc1ccc(C(=O)Nc2ccc(S(=O)(=O)Nc3ncccn3)cc2)cc1", "relative growth recovery": -3.33},
      {"smiles": "COc1ccc(C(=O)Nc2ccc(S(=O)(=O)Nc3ccccn3)cc2)cc1", "relative growth recovery": -5.12},
      {"smiles": "O=C(c1cccc2ncccc12)N1CCOC(c2cccc(Nc3nccs3)n2)C1", "note": "(centres undefined)", "relative growth recovery": -7.12},
      {"smiles": "CC(C)Nc1nc(NC(C)C)nc(NS(=O)(=O)c2ccc(N)cc2)n1", "relative growth recovery": -1.87},
      {"smiles": "Cc1cc(NS(=O)(=O)c2ccc(NC(=O)c3cccnc3)cc2)nc(C)n1", "relative growth recovery": 1.28},
      {"smiles": "CCCc1cnc(Nc2cccc(C3CCN(C(=O)C4CCCCN4C(=O)CN(C)C)CC3)n2)s1", "note": "(centres undefined)", "relative growth recovery": -2.86},
      {"smiles": "CS(=O)(=O)NCC(=O)N1CCC(c2cccc(Nc3ncc(-c4ccccc4)s3)n2)CC1", "relative growth recovery": -20.5},
      {"smiles": "O=C(/C=C/c1ccco1)N1CCCC(c2csc(Nc3ccccn3)n2)C1", "note": "(centres undefined)", "relative growth recovery": 18.9},
      {"smiles": "O=C1CCC(N2C(=O)c3cc(F)c(N4CCC(Cn5cc(C(=O)O)cn5)CC4)cc3C2=O)C(=O)N1", "note": "(centres undefined)", "relative growth recovery": -2},
      {"smiles": "CC(C)(N)C(=O)N1CCC(CO)(c2cccc(Nc3ncc(-c4ccccc4)s3)n2)CC1", "relative growth recovery": -19.1},
      {"smiles": "Cc1cccc(Nc2nc(-c3sc(NC(=O)c4ccccc4)nc3C)cs2)n1", "relative growth recovery": 121},
      {"smiles": "CCCCCOC(=O)c1ccc(N2C(=O)c3ccc(Oc4ccc(N)cc4)cc3C2=O)cc1", "relative growth recovery": 1.57},
      {"smiles": "CCC(Oc1ccccc1)C(=O)Nc1ccc(S(=O)(=O)Nc2ncccn2)cc1", "note": "(centres undefined)", "relative growth recovery": 78.9},
      {"smiles": "COc1cc(NS(=O)(=O)c2ccc(NC(=O)/C=C/c3ccco3)cc2)nc(OC)n1", "relative growth recovery": 1.19},
      {"smiles": "Cc1nc(Nc2cccc(C3CCCN3C(=O)CCCN3C(=O)CNC3=O)n2)sc1C", "note": "(centres undefined)", "relative growth recovery": 3.93},
      {"smiles": "COCCC(=O)N1CCC(c2cccc(Nc3ncc(C)s3)n2)CC1", "relative growth recovery": -3.65},
      {"smiles": "Cc1cnc(Nc2cccc(C3CN(C(=O)C4CC4c4ccc(Cl)cc4)CCO3)n2)s1", "note": "(centres undefined)", "relative growth recovery": 28.4},
      {"smiles": "COc1ccc(CCC(=O)N2CCOC(c3cccc(Nc4ncc(C)s4)n3)C2)cc1", "note": "(centres undefined)", "relative growth recovery": 15.7},
      {"smiles": "CC(=O)Nc1ccc(S(=O)(=O)Nc2cc(C)nc(C)n2)cc1", "relative growth recovery": -1.14},
      {"smiles": "COCCNC(=O)C1(c2cccc(Nc3ncc(C)s3)n2)CCN(C(=O)C2CCCCC2)CC1", "relative growth recovery": -5.38},
      {"smiles": "Cn1cc(/C=C/C(=O)N2CCC(c3cc4ccccc4c(Nc4nccs4)n3)CC2)cn1", "relative growth recovery": -18.7},
      {"smiles": "CCc1nccn1CC(=O)N1CCOC(c2cccc(Nc3ncc(C)s3)n2)C1", "note": "(centres undefined)", "relative growth recovery": 0.35},
      {"smiles": "Cc1ccc(N2C(=O)c3ccc(Oc4ccc(N)cc4)cc3C2=O)cc1", "relative growth recovery": -1.57},
      {"smiles": "CC(=O)Nc1ccc(-c2csc(Nc3cccc(C)n3)n2)cc1", "relative growth recovery": 0.905},
      {"smiles": "CC(=O)N1CCCC1c1csc(Nc2ccccn2)n1", "note": "(centres undefined)", "relative growth recovery": -4.06},
      {"smiles": "CCCN1CC(C(=O)N2CCC(c3cccc(Nc4ncc(C)s4)n3)CC2)CC1=O", "note": "(centres undefined)", "relative growth recovery": -5.35},
      {"smiles": "Cn1nccc1/C=C/C(=O)N1CCCC(c2cc3ccccc3c(Nc3nccs3)n2)C1", "note": "(centres undefined)", "relative growth recovery": -10.2},
      {"smiles": "Cc1ccc(Nc2nc(-c3sc(NC(=O)c4ccccc4)nc3C)cs2)nc1", "relative growth recovery": 111},
      {"smiles": "Cc1cc(C)c(C(=O)Nc2ccc(S(=O)(=O)Nc3cc(C)nc(C)n3)cc2)c(C)c1", "relative growth recovery": -1.16},
      {"smiles": "Cc1csc(Nc2cccc(C3CN(C(=O)COc4c(C)cccc4C)CCO3)n2)n1", "note": "(centres undefined)", "relative growth recovery": 22.3},
      {"smiles": "O=C(C1CCCCC1)N1CCC(Cc2cccc(Nc3nccs3)n2)CC1", "relative growth recovery": 4.47},
      {"smiles": "COc1ccc(C(=O)Nc2ccc(S(=O)(=O)Nc3ncccn3)cc2)c(OC)c1", "relative growth recovery": -1.31},
      {"smiles": "COc1cc(NS(=O)(=O)c2ccc(NC(=O)c3ccc(Br)o3)cc2)nc(OC)n1", "relative growth recovery": 2.29},
      {"smiles": "COc1cc(NS(=O)(=O)c2ccc(NC(=O)c3ccccc3C)cc2)nc(OC)n1", "relative growth recovery": -0.335},
      {"smiles": "O=C(CSc1nnc2c(n1)[nH]c1ccccc12)Nc1ccc(F)cc1", "relative growth recovery": 7.2},
      {"smiles": "CC(=O)N1CCCC(c2csc(Nc3ccccn3)n2)C1", "note": "(centres undefined)", "relative growth recovery": -1.67},
      {"smiles": "Cn1nccc1/C=C/C(=O)N1CCCC1c1csc(Nc2ccccn2)n1", "note": "(centres undefined)", "relative growth recovery": 2.75},
      {"smiles": "Cc1ccnc(NS(=O)(=O)c2ccc(NC(=O)C34CC5CC(CC(C5)C3)C4)cc2)n1", "relative growth recovery": -6.07},
      {"smiles": "COc1ccc2[nH]c(SCC(=O)Nc3ncccn3)nc2c1", "relative growth recovery": 1.53},
      {"smiles": "O=C1CCC(N2C(=O)c3cccc(NC[C@H]4CC[C@H](C(=O)O)CC4)c3C2=O)C(=O)N1", "note": "(some centres undefined)", "relative growth recovery": 50.3},
      {"smiles": "O=C(Nc1ccc(S(=O)(=O)Nc2ncccn2)cc1)c1ccc2c(c1)OCO2", "relative growth recovery": -3.11},
      {"smiles": "Cc1ccnc(NS(=O)(=O)c2ccc(NC(=O)c3ccccc3C)cc2)n1", "relative growth recovery": -1.84},
      {"smiles": "Cc1ccc2[nH]c3nc(SCC(=O)Nc4ccc(C)c(Cl)c4)nnc3c2c1", "relative growth recovery": -24.6},
      {"smiles": "Cc1cnc(NC(=O)CN2CCC(c3cccc(Nc4ncc(C)s4)n3)CC2)s1", "relative growth recovery": -13.8},
      {"smiles": "Nc1ccc(Oc2ccc3c(c2)C(=O)N(CCO)C3=O)cc1", "relative growth recovery": 2.76},
      {"smiles": "COc1ccc(-c2csc(Nc3ccc(S(=O)(=O)Nc4cc(OC)nc(OC)n4)cc3)n2)cc1", "relative growth recovery": -2.94},
      {"smiles": "Cc1ccc(C(=O)Nc2ccc(S(=O)(=O)Nc3cc(C)nc(C)n3)cc2)cc1", "relative growth recovery": -1.57},
      {"smiles": "CC(=O)Nc1cccc(-c2csc(Nc3cccc(C)n3)n2)c1", "relative growth recovery": 5.18}
    ]}
  ]
}
